# Measured values from the supplement of paper PMC12282887.
# ± gives the standard deviation of the averaged measurements.
# What was measured:
# Experiment in all cases: promoter activity interaction Z-score (Lux/OD deviation from empty-vector control); higher = stronger promoter induction by the compound
# [1] = test system: E. coli BW25113 acrABp lux reporter
# Summary of the method: (§1)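 In 384-well plates, 40 µl LB Lennox cultures of E. coli BW25113 with low-copy luxCDABE promoter reporters grew at 37°C. Optical density at 600 nm and light output were recorded every 30 min for 12 h, with windows of 0–8 h for wild type and 1–9 h for deletion strains, and wells under 10% of the median growth value were left out. Each value is a Z-transformed residual of growth-normalised luminescence fitted against a control.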
# [2] = test system: E. coli BW25113 marRABp lux reporter
# Summary of the method: as §1
# [3] = test system: E. coli BW25113 micFp lux reporter
# Summary of the method: as §1
# [4] = test system: E. coli BW25113 ompFp lux reporter
# Summary of the method: as §1
# [5] = test system: E. coli BW25113 robp lux reporter
# Summary of the method: as §1
# [6] = test system: E. coli BW25113 soxSp lux reporter
# Summary of the method: as §1
# [7] = test system: E. coli BW25113 tolCp lux reporter
# Summary of the method: as §1
# [8] = 0.048 µg/ml, genetic background: wild type
# [9] = 0.048 µg/ml, genetic background: ΔmarA
# [10] = 0.048 µg/ml, genetic background: Δrob
# [11] = 0.048 µg/ml, genetic background: ΔsoxS
# [12] = 0.1 µg/ml, genetic background: wild type
# [13] = 0.1 µg/ml, genetic background: ΔmarA
# [14] = 0.1 µg/ml, genetic background: Δrob
# [15] = 0.1 µg/ml, genetic background: ΔsoxS
# [16] = 0.19 µg/ml, genetic background: wild type
# [17] = 0.19 µg/ml, genetic background: ΔmarA
# [18] = 0.19 µg/ml, genetic background: Δrob
# [19] = 0.19 µg/ml, genetic background: ΔsoxS
# [20] = 0.38 µg/ml, genetic background: wild type
# [21] = 0.38 µg/ml, genetic background: ΔsoxS
smiles,measurement,setting,value
CCC(C)CCCC(=O)N[C@@H](CCN)C(=O)N[C@H](C(=O)N[C@@H](CCN)C(=O)N[C@H]1CCNC(=O)[C@H]([C@@H](C)O)NC(=O)[C@H](CCN)NC(=O)[C@H](CCN)NC(=O)[C@H](CC(C)C)NC(=O)[C@@H](CC(C)C)NC(=O)[C@H](CCN)NC1=O)[C@@H](C)O (some centres not stated) [Colistin],promoter activity interaction Z-score,[1]; [8],0.00962 ± 0.11
same,promoter activity interaction Z-score,[1]; [9],-0.167 ± 0.31
same,promoter activity interaction Z-score,[1]; [10],0.139 ± 0.096
same,promoter activity interaction Z-score,[1]; [11],0.0289 ± 0.14
same,promoter activity interaction Z-score,[1]; [12],0.308 ± 0.22
same,promoter activity interaction Z-score,[1]; [13],0.524 ± 0.34
same,promoter activity interaction Z-score,[1]; [14],0.0214 ± 0.021
same,promoter activity interaction Z-score,[1]; [15],-0.00861 ± 0.23
same,promoter activity interaction Z-score,[1]; [16],0.246 ± 0.16
same,promoter activity interaction Z-score,[1]; [17],-0.482 ± 0.29
same,promoter activity interaction Z-score,[1]; [18],0.192 ± 0.051
same,promoter activity interaction Z-score,[1]; [19],-0.0737 ± 0.12
same,promoter activity interaction Z-score,[1]; [20],0.607 ± 0.1
same,promoter activity interaction Z-score,[1]; [21],2.31 ± 2.5
same,promoter activity interaction Z-score,[2]; [8],-0.253 ± 0.2
same,promoter activity interaction Z-score,[2]; [9],-0.196 ± 0.055
same,promoter activity interaction Z-score,[2]; [10],0.00109 ± 0.051
same,promoter activity interaction Z-score,[2]; [11],0.178 ± 0.25
same,promoter activity interaction Z-score,[2]; [12],-0.233 ± 0.24
same,promoter activity interaction Z-score,[2]; [13],-0.108 ± 0.097
same,promoter activity interaction Z-score,[2]; [14],-0.0851 ± 0.097
same,promoter activity interaction Z-score,[2]; [15],0.0244 ± 0.049
same,promoter activity interaction Z-score,[2]; [16],-0.154 ± 0.21
same,promoter activity interaction Z-score,[2]; [17],-0.0032 ± 0.049
same,promoter activity interaction Z-score,[2]; [18],0.0892 ± 0.15
same,promoter activity interaction Z-score,[2]; [19],0.023 ± 0.025
same,promoter activity interaction Z-score,[2]; [20],1.21 ± 0.13
same,promoter activity interaction Z-score,[2]; [21],1.22
same,promoter activity interaction Z-score,[3]; [8],-0.359 ± 0.049
same,promoter activity interaction Z-score,[3]; [9],0.0434 ± 0.083
same,promoter activity interaction Z-score,[3]; [10],0.0506 ± 0.077
same,promoter activity interaction Z-score,[3]; [11],-0.14 ± 0.12
same,promoter activity interaction Z-score,[3]; [12],-0.48 ± 0.39
same,promoter activity interaction Z-score,[3]; [13],-0.0509 ± 0.014
same,promoter activity interaction Z-score,[3]; [14],0.0439 ± 0.063
same,promoter activity interaction Z-score,[3]; [15],-0.113 ± 0.06
same,promoter activity interaction Z-score,[3]; [16],-0.562 ± 0.18
same,promoter activity interaction Z-score,[3]; [17],-0.217 ± 0.25
same,promoter activity interaction Z-score,[3]; [18],-0.229 ± 0.24
same,promoter activity interaction Z-score,[3]; [19],-0.514 ± 0.082
same,promoter activity interaction Z-score,[3]; [20],-0.607 ± 0.2
same,promoter activity interaction Z-score,[4]; [8],-0.346 ± 0.26
same,promoter activity interaction Z-score,[4]; [9],-0.0916 ± 0.57
same,promoter activity interaction Z-score,[4]; [10],-0.0368 ± 0.43
same,promoter activity interaction Z-score,[4]; [11],0.093 ± 0.28
same,promoter activity interaction Z-score,[4]; [12],-0.267 ± 0.43
same,promoter activity interaction Z-score,[4]; [13],0.449 ± 0.06
same,promoter activity interaction Z-score,[4]; [14],0.19 ± 0.37
same,promoter activity interaction Z-score,[4]; [15],0.15 ± 0.24
same,promoter activity interaction Z-score,[4]; [16],0.073 ± 0.018
same,promoter activity interaction Z-score,[4]; [17],0.452 ± 0.48
same,promoter activity interaction Z-score,[4]; [18],-0.296 ± 0.74
same,promoter activity interaction Z-score,[4]; [19],-0.0443 ± 0.14
same,promoter activity interaction Z-score,[4]; [20],0.0453 ± 0.83
same,promoter activity interaction Z-score,[4]; [21],1.11
same,promoter activity interaction Z-score,[5]; [8],0.161 ± 0.5
same,promoter activity interaction Z-score,[5]; [9],-0.748 ± 0.18
same,promoter activity interaction Z-score,[5]; [10],0.308 ± 0.074
same,promoter activity interaction Z-score,[5]; [11],0.602 ± 0.38
same,promoter activity interaction Z-score,[5]; [12],0.156 ± 0.63
same,promoter activity interaction Z-score,[5]; [13],-0.00162 ± 0.4
same,promoter activity interaction Z-score,[5]; [14],-0.329 ± 0.5
same,promoter activity interaction Z-score,[5]; [15],1.13 ± 0.73
same,promoter activity interaction Z-score,[5]; [16],0.641 ± 1.4
same,promoter activity interaction Z-score,[5]; [17],-0.0677 ± 0.0062
same,promoter activity interaction Z-score,[5]; [18],-0.869 ± 0.76
same,promoter activity interaction Z-score,[5]; [19],-0.113 ± 0.049
same,promoter activity interaction Z-score,[5]; [20],-1.15 ± 0.17
same,promoter activity interaction Z-score,[5]; [21],-1.35 ± 0.85
same,promoter activity interaction Z-score,[6]; [8],-0.0522 ± 0.2
same,promoter activity interaction Z-score,[6]; [9],0.182 ± 0.078
same,promoter activity interaction Z-score,[6]; [10],0.268 ± 0.048
same,promoter activity interaction Z-score,[6]; [11],0.235 ± 0.097
same,promoter activity interaction Z-score,[6]; [12],-0.219 ± 0.34
same,promoter activity interaction Z-score,[6]; [13],0.306 ± 0.074
same,promoter activity interaction Z-score,[6]; [14],0.144 ± 0.06
same,promoter activity interaction Z-score,[6]; [15],0.368 ± 0.28
same,promoter activity interaction Z-score,[6]; [16],-0.09 ± 0.072
same,promoter activity interaction Z-score,[6]; [17],0.135 ± 0.0049
same,promoter activity interaction Z-score,[6]; [18],-0.469 ± 0.47
same,promoter activity interaction Z-score,[6]; [19],0.108 ± 0.33
same,promoter activity interaction Z-score,[6]; [20],-0.417 ± 0.57
same,promoter activity interaction Z-score,[6]; [21],-0.517
same,promoter activity interaction Z-score,[7]; [8],-0.508 ± 0.048
same,promoter activity interaction Z-score,[7]; [9],-0.536 ± 0.12
same,promoter activity interaction Z-score,[7]; [10],0.211 ± 0.004
same,promoter activity interaction Z-score,[7]; [11],0.982 ± 0.44
same,promoter activity interaction Z-score,[7]; [12],-0.675 ± 0.32
same,promoter activity interaction Z-score,[7]; [13],0.378 ± 0.075
same,promoter activity interaction Z-score,[7]; [14],-0.935 ± 0.56
same,promoter activity interaction Z-score,[7]; [15],0.791 ± 0.7
same,promoter activity interaction Z-score,[7]; [16],-0.155 ± 0.13
same,promoter activity interaction Z-score,[7]; [17],-1.61 ± 0.11
same,promoter activity interaction Z-score,[7]; [18],-0.925 ± 0.63
same,promoter activity interaction Z-score,[7]; [19],-0.699 ± 0.78
same,promoter activity interaction Z-score,[7]; [20],-0.255 ± 0.42
same,promoter activity interaction Z-score,[7]; [21],-0.469 ± 0.66
